Measurements: PubChem BioAssay AID720650 (Broad Institute, 2013)
Values without a mark were called inactive. Activity calls are given as the source filed them. How the calls were made is not given here.

experiment: Biochemical counterscreen for C difficile toxins, absence of UDPG, inhibitor dose response (AID 720650); settings: series mostly up to 19.5 µM

Compound | AC50
COc1cc(/C=C/C(=O)OCC(=O)Nc2ccc(S(N)(=O)=O)cc2)ccc1O | inactive
C[C@H](CO)N1C[C@H](C)[C@@H](CN(C)C(=O)Nc2ccc(C(F)(F)F)cc2)Oc2c(NS(=O)(=O)c3cccs3)cccc2C1=O | > 39 µM
CN(C(=O)COC(=O)CNC(=O)c1ccccc1Cl)c1ccccc1 | inactive
CCCNC(=O)C[C@H]1CC[C@@H]2[C@H](COc3ccc(NC(=O)c4ccc(Cl)cc4)cc3C(=O)N2C)O1 | > 39 µM
Cc1cc(C(=O)N2CCN(Cc3ccccc3)CC2)ccc1[N+](=O)[O-] | inactive
O=C(OCC(=O)N1CCCCC1)c1ccccc1SCC(=O)N1CCCCC1 | inactive
CCCNC(=O)C1CC(=O)N(c2ccc(OCC)cc2)C1 (stereo unspecified) | inactive
Nc1ncc(S(=O)(=O)c2ccc([N+](=O)[O-])cc2)s1 | inactive
Cn1c(=O)c2[nH]c(=S)n(Cc3ccccc3)c2n(C)c1=O | 14.4 µM (active)
Cc1cc(C=C2C(=O)c3ccccc3C2=O)c(C)n1-c1ccc(C(=O)O)cc1 | 12 µM (active)
Cc1ccc(NC(=O)OC(C)N2CCCCC2)cc1NC(=O)OC(C)N1CCCCC1 (stereo unspecified) | inactive
Cc1ccccc1C(C(=O)NC1CCCCC1)N(C(=O)c1ccccn1)c1cccnc1 (stereo unspecified) | inactive
Cc1cc(C(=O)CSc2nc(N)cc(=O)[nH]2)c(C)n1CC1CCCO1 (stereo unspecified) | inactive
CC(C(=O)OCC(=O)c1c(N)n(C)c(=O)n(C)c1=O)N1C(=O)c2ccccc2C1=O (stereo unspecified) | inactive
COc1ccc(C2=NS(=O)(=O)N(C)C(C(=O)NCc3ccccc3)=C2)cc1OC | inactive
Oc1ccc(CCc2ccccn2)cc1 | 11.6 µM (active)
O=C(CCC(=O)N1CCSc2ccccc21)Nc1cccc(F)c1 | inactive
O=C(Nc1ccc(O)cc1)/C(=C/c1ccco1)NC(=O)c1ccccc1 | 14.7 µM (active)
C[C@@H]1C=C[C@](Cc2ccccc2)(C(=O)NCC2CC2)N1C(=O)c1ccccc1 | inactive
NC(=O)CC(NC(=O)c1ccccc1)c1ccc(NCCc2ccc(F)cc2)c([N+](=O)[O-])c1 (stereo unspecified) | inactive
Oc1ccc(-c2nc3cnccn3c2Nc2ccc3c(c2)OCCO3)cc1 | inactive
